Experimental data published in PubChem BioAssay AID1745850 (National Center for Advancing Translational Sciences (NCATS), 2022).
Out of some 2,100 compounds screened, about 260 (12%) were called active. Roughly 58% stayed inconclusive and do not appear here. Calls come from the whole dose curve; as a rule, active = well fitted cell-killing curve with a large enough effect; inconclusive = small, poorly fitted or top-dose-only effect, or effect the other way; inactive = flat fitted curve, though single readings scatter. Some of the results follow. A call without a number means that no potency is given here.

Assay: Viability Counterscreen for Confirmatory qHTS for Inhibitors of ATXN expression; note: nearly all actives have a fitted effect of over 50% in size
Details: HEK-293 ATXN2-luc cells viability, CellTiter-Fluor, 24 h
In short: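 Cells with an ATXN2-luciferase reporter were dosed in a dilution series for 24 h at 37 degrees C. Viability was read first with Gly-Phe-AFC at 25 uM final (fluorescence, ex 405/em 540), then SteadyGlo luminescence. Medium-only wells defined 100% inhibition.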
Potency is the fitted concentration of half-maximal effect.

Compound	Potency
C/C(=N\NC(=O)CSCc1ccc([N+](=O)[O-])cc1)c1ccccc1O	inactive
CCc1ccc(CNC(=O)C2CCN(c3nnc(C)c4c(C)n(-c5ccc(C)cc5)nc34)CC2)cc1	20 µM (active)
Cc1nc(SCc2ccc(C(=O)O)cc2)nc2c1CCCC2	inactive
CC(/C=C/c1ccc2c(c1)OCO2)=N\NC(=O)c1cccc([N+](=O)[O-])c1	inactive
O=C(c1ccco1)N1CCN(c2ccnc3cc(Cl)ccc23)CC1	inactive
CCc1noc(C)c1C(=O)N1CCSC1=Nc1cccc(Cl)c1C	inactive
COc1ccc(Oc2c(Cl)cnn(-c3ccccc3)c2=O)cc1	3.16 µM (active)
COc1ccc(CCNC(=O)c2cc3c(F)cccc3s2)cc1OC	inactive
Cc1ccc(Cl)cc1-c1ccc(C=Nc2ccc(N3CCOCC3)cc2)o1	inactive
O=C(NC(Nc1ncc(S(=O)(=O)c2ccc([N+](=O)[O-])cc2)s1)(C(F)(F)F)C(F)(F)F)c1ccc(Cl)cc1	10 µM (active)
O=C1CN(C(=O)c2c(F)cccc2F)C(c2ccc(F)cc2)c2cc(Br)ccc2N1 (stereo not given)	inactive
C=CCc1cccc(/C=N/NC(=O)CNc2ccccc2)c1O	inactive
COc1cc(C#Cc2c(-c3cncn3C)n(C)c3ccc(-c4ccc(CN5CCOCC5)cc4)cc23)cc(OC)c1	inactive
Cc1c(C(=O)N2c3ccccc3Sc3ccccc32)cccc1[N+](=O)[O-]	inactive
COc1cc(C(=O)N/N=C(\Cc2ncc[nH]2)c2ccccc2)cc(OC)c1OC	inactive
NS(=O)(=O)c1ccc(CCNC(=O)COC(=O)/C=C/c2cc(Br)ccc2F)cc1	inactive
COc1ccc(N2CCN(c3cc(C)nc4ccc(OC)cc34)CC2)cc1	inactive
COc1cc2ccnc(Cc3cccc(OC)c3OC)c2cc1OC	inactive
CCOC(=O)c1c(SCCN2CCCC2)n(-c2ccccc2)c(=S)n(-c2ccccc2)c1=O	2.51 µM (active)
COc1ccc(N=Cc2cc3c(cc2O)OC(N)=C(C#N)C3c2ccccc2)cc1 (stereo not given)	inactive
CCC(C)Sc1cc(C(F)(F)F)c(C(=O)Nc2ccc(Cl)cc2)cn1 (stereo not given)	inactive
CCc1cc2c(=O)c(-c3cnn(-c4ccccc4)c3)coc2c(CN2CCOCC2)c1O	inactive
O=C(NCc1ccccc1Cl)C1CCCN(C(=O)Nc2ccc(F)cc2)C1 (stereo not given)	inactive
Cc1ccc2nc(SCc3ccc([N+](=O)[O-])cc3)[nH]c2c1	inactive

Compound	Potency
CNc1ccc(Br)cc(C(=O)/C=C/c2ccc3c(c2)OCO3)c1=O	inactive
Cc1[nH]n(-c2ccccc2)c(=O)c1C=Nc1cccc2cccnc12	inactive
CCOC(=O)c1c(NC(=O)COC(=O)Cn2cnc3ccccc32)sc(C)c1C	inactive
Cc1ccnc(N2C(=O)c3cccc4c([N+](=O)[O-])ccc(c34)C2=O)c1	inactive
O=C(N/N=C/c1ccc([N+](=O)[O-])s1)c1ccccc1Br	22.4 µM (active)
Cc1sc2cc3c(c(C(=O)c4ccccc4)[n+]2c1C)-c1cccc2cccc-3c12	12.6 µM (active)
COc1ccc(C(=O)/C=C/c2cccc(OCc3ccccc3)c2)cc1CSCC(=O)O	inactive
Clc1ccc(SCc2cc(N3CCOCC3)nc(-c3ccccn3)n2)cc1	10 µM (active)
Cc1cccc(N2CCN(C(=O)CNC(=O)Cc3ccccc3)CC2)c1C	inactive
CCOCCn1ccc2c(OCC(=O)Nc3ccc(OC)c(OC)c3)cccc2c1=O	inactive
COc1cccc(S(=O)(=O)NCc2ccc(C(=O)Nc3cccc(Cl)c3)cc2)c1	20 µM (active)
CCCCCn1c(=N)n(CC(O)COc2ccccc2OC)c2ccccc21 (stereo not given)	3.98 µM (active)
Cc1ccc(S(=O)(=O)c2nc(S(C)(=O)=O)sc2N2CCCCC2C)cc1 (stereo not given)	inactive
Cn1c(CO)c(-c2ccccc2)c2cc([N+](=O)[O-])ccc21	inactive
COc1ccc2nc(C)c3c(c2c1)OC(C(C)(Cl)Br)C3 (stereo not given)	inactive
Nc1ccc(Oc2ccccc2-c2ccccc2)cc1	inactive
COc1cc(/C=C/C(=O)Nc2ccc(OC)c(S(=O)(=O)N3CCOCC3)c2)ccc1OCC#N	inactive
O=C(NC1=CC(=O)c2ccccc2C1=O)c1ccccc1	14.1 µM (active)
CCn1c2ccccc2c2cc(NC(=O)COC(=O)c3ccccc3F)ccc21	inactive
O=C(Nc1nc(NC(=O)c2ccco2)n(-c2ccccc2)n1)c1ccccc1	22.4 µM (active)
N#C/C(=C\C=C\c1ccccc1[N+](=O)[O-])C(=O)NC1CCCCC1	20 µM (active)
Cc1nc(N2CCN(Cc3ccc4c(c3)OCO4)CC2)c2oc3ccccc3c2n1	inactive
CCn1c(C)cc(C(=O)COC(=O)c2ccccc2[N+](=O)[O-])c1C	inactive
CC1(C)Cc2ccccc2C2=NNC(=O)C2=N1	28.2 µM (active)

Compound	Potency
COc1ccc(NS(=O)(=O)c2ccc(C(=O)Nc3c(C)n(C)n(-c4ccccc4)c3=O)cc2)cc1	inactive
COc1ccc(CCNC2=C(Cl)C(=O)N(Cc3ccccc3)C2=O)cc1OC	inactive
CCCCC(=O)N(C)c1c(CC)nc2c(OCc3ccc(Cl)cc3Cl)cccn12	inactive
CC(C)(C)N(Cc1ccc2c(c1)OCO2)C(=O)/C=C\S(=O)c1ccccc1 (stereo not given)	17.8 µM (active)
COc1ccc(-c2n(CC(=O)OC3CC(C)CCC3C(C)C)c3ccccc3[n+]2C)cc1 (stereo not given)	10 µM (active)
O=C(CCCN1C(=O)S/C(=C\c2ccccc2)C1=O)NNC(=O)c1ccccc1O	inactive
CCOC(=O)C1CCN(c2ncnc3c2cnn3-c2ccc(Cl)cc2)CC1	inactive
Cn1c2c(c(=O)n(C)c1=O)C(C(F)(F)F)(C(F)(F)F)N=C(CCC1CCCCC1)N2	20 µM (active)
NC(=S)n1[nH]c(-c2ccc([N+](=O)[O-])cc2)c(N=Nc2cccc(Cl)c2)c1=O	11.2 µM (active)
COc1ccc(-c2cc(C3CCN(c4ccc(C(C)=O)cc4[N+](=O)[O-])CC3)[nH]n2)cc1	28.2 µM (active)
O=C(NC(c1ccccc1)c1c(O)ccc2ccccc12)c1ccccc1Cl (stereo not given)	inactive
CC(C)=CCc1ccc(O)c(=O)cc1C(C)C	inactive
O=C(N/N=C\c1cc(Cl)ccc1O)c1ccc(S(=O)(=O)N2CCCCC2)cc1	inactive
CCCCSc1nc(C)cc(SCC(=O)N/N=C/c2cccc(OC)c2O)n1	inactive
O=C(Cn1cnc([N+](=O)[O-])c1)Nc1cc(Oc2ccc(Cl)cc2Cl)cc([N+](=O)[O-])c1	3.16 µM (active)
C/C(=N\NC(=O)c1cccc2ccccc12)c1ccccn1	6.31 µM (active)
Cn1nnnc1Sc1ncnc2scc(-c3cccc(S(C)(=O)=O)c3)c12	22.4 µM (active)
CC(C)c1cccc(C(C)C)c1Nc1cn[nH]c1	inactive
CCC1=C(OC(=O)N(CC)CC)N2C(=O)OC(=NCCc3c[nH]c4ccccc34)[C@]2(Cc2ccccc2)[C@H]2C1=CC[C@H]1C(=O)N(c3ccccc3)C(=O)[C@H]12	inactive
CN(CCc1ccccc1)c1cc2c(c3c1ccn3C)C1CCC2O1 (stereo not given)	inactive
CCCCOc1ccccc1NC(=O)Cn1c(-c2nonc2N)nc2ccccc21	11.2 µM (active)
COc1ccc(-c2cc(CNc3nc(NC(C)C)nc4cc(-c5ccccc5)sc34)on2)cc1	22.4 µM (active)
CC(SC(C)C(=O)NN=Cc1cccc(Cl)c1)C(=O)NN=Cc1cccc(Cl)c1 (stereo not given)	inactive
O=C(CCN1CCN(c2ccccc2)CC1)N/N=C/c1ccccc1O	inactive

Compound	Potency
CCOC(=O)/C=C/C(=O)Nc1ccc(Oc2ccccc2)cc1	inactive
O=c1c2ccccc2sc2c(CO)ccc(NCCN3CCCCC3)c12	22.4 µM (active)
CCN(CC)CCC(c1ccc2c(c1)OCO2)c1c(OC)cc(OC)c2c(-c3ccccc3)cc(=O)oc12 (stereo not given)	20 µM (active)
CCN(c1ccccc1)S(=O)(=O)c1ccc(C(=O)N(CCCN(C)C)c2nc3c(C)cccc3s2)cc1	20 µM (active)
COc1ccc(C(=O)N/N=C/c2ccc(N(C)c3ccccc3)cc2)cc1	inactive
Cn1c(=O)c2cc(NC(=O)Nc3cccnc3)ccc2n1Cc1ccc(Cl)cc1	inactive
COc1ccc2c(c1)CCCN2S(=O)(=O)c1ccc(Cl)cc1	inactive
Cc1cc(C)nc(NNS(=O)(=O)c2ccc(F)c(Cl)c2)n1	inactive
Cc1cc(C(=O)CN2C(=O)c3ccccc3S2(=O)=O)c(C)n1C(C)C	inactive
CCNc1ccc(Br)cc(C(=O)/C=C/c2ccccc2Cl)c1=O	inactive
Cc1ccc(SCCC(=O)N/N=C/c2ccccc2O)cc1	inactive
COCCCn1c(N)c(-c2nc3ccccc3n2C)c2nc3ccccc3nc21	inactive
CC(=O)Nc1ccc(CNc2nc(NC(C)C)nc3cc(-c4ccccc4)sc23)cc1	25.1 µM (active)
O=C(NCc1ccco1)c1ccc(-c2cccc(Cl)c2)o1	inactive
Cn1c(SCC(=O)N/N=C/c2ccc([N+](=O)[O-])s2)nnc1-c1ccc(Cl)cc1	11.2 µM (active)
Cc1cc(C)cc(NC(=O)CCC(=O)Nc2cc(C)on2)c1	inactive
COC(=O)COc1ccc(-c2nccc(-c3ccccn3)n2)cc1	inactive
COc1ccc2c(c1)CC(N1CCN(C)CC1)c1cc(OC)ccc1S2 (stereo not given)	28.2 µM (active)
C/C(=N\NC(=O)CN1CCCCC1)c1ccccc1O	inactive
Cc1ccnc(NC(=O)CCCc2c[nH]c3ccccc23)c1	inactive
CC(C)(C)NCC(=Cc1ccccc1)C(=O)c1ccccc1	3.55 µM (active)
Nc1ccn([C@@H]2O[C@H](CO)[C@@H](O)[C@@H]2O)c(=O)n1	inactive
O=C(NNc1ccnc2cc(Cl)ccc12)C1CCCCC1	inactive
